Only a selection was taken, and hits are over-represented in it overall.
IL1B secr inh = inhibitors of inflammasome signaling (IL-1 beta secretion); THP-1 LPS/ATP IL-1B secretion, AlphaLISA, 16 h; active compounds read low; activity change, % at 57.5 µM; actives 4.7% (n = 360,000); in the data active = activity change below about -50%; inconclusive = mostly about -30% to -49%
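THP-1 cells pretreated 1 hr with compounds (up to 57.5 uM final), then stimulated with LPS (250 ng/mL final) plus ATP (1.25 mM final); secreted IL-1B measured by AlphaLISA after 16 hr, decreased signal indicating inhibition.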
HT1080-NT tox = kills 2HG-producing HT-1080-NT fibrosarcoma cells; HT-1080-NT fibrosarcoma viability, CellTiter-Glo ATP luminescence, 48 h; Potency, µM (doses to about 46.1 µM), without a hit: at the highest dose activity, negative = less viability, most hits filed as cytotoxic; actives 1.6% (n = 360,000);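 also: NT is the 2HG producing partner of a matched IDH1 knockdown line; potency is read from the fitted curve at half-maximal effect; 0% = DMSO-treated cells and -100% = media-only wells without cells; nearly all actives have a fitted effect of over 55% in size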
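Viability of the 2HG-overproducing fibrosarcoma line after 48 hours of compound exposure at 37 degrees C was determined by luminescence with CellTiter-Glo, and concentration-effect curves were then fitted and categorized.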
TDP1 cell CPT = DT40-hTDP1 cell growth loss with CPT; chicken DT40 Tdp1-/-;hTDP1 cells + 20 nM CPT, ATP luminescence, 48 h; actives 12% (n = 420,000); AID 686979; Potency, µM (doses to about 46.2 µM), without a hit: top-dose activity change, negative = growth inhibition, most hits filed as inhibitors; also: potency is read from the fitted curve at half-maximal effect; nearly all actives have a fitted effect of over 55% in size
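Cell growth measured by CellTiter-Glo luminescence after a minimum 48 h, 37 C compound exposure with 20 nM CPT in Tdp1-knockout DT40 cells stably expressing hTDP1, seeded 400/well; qHTS titration format.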
TDP1 cell noCPT = qHTS for Inhibitors of human tyrosyl-DNA phosphodiesterase 1 (TDP1): qHTS in cells in absence of CPT; Potency, µM (series often up to 46.2 µM), for inactives: at the highest dose activity change, negative = growth inhibition, actives largely listed as inhibitors; DT40 Tdp1-/- hTDP1 cells, no CPT, ATP luminescence, 48 h; AID 686978, 2013; actives 15% (n = 420,000); also: potency is read from the fitted curve at half-maximal effect; nearly all actives have a fitted effect of over 55% in size
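Readout: luminescence from CellTiter-Glo after 30 min in the dark at RT. Cells: DT40 Tdp1-/- with stable hTDP1, 400/well. Exposure: compounds alone, ≥48 hr, 37 °C.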
HT1080 IDH1KD tx = toxicity to HT-1080 IDH1 knockdown cells (counter line) | HT-1080 IDH1 knockdown viability, ATP luminescence, 48 h | Potency, µM (titrated, usually from 46.1 µM), without a hit: at the top dose activity, negative = toxicity, usual class: cytotoxic | AID 686971 | actives 2% (n = 360,000);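 also: potency is read from the fitted curve at half-maximal effect; 0% = DMSO wells and -100% = cell-free medium wells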
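HT-1080-IDH1KD cells (IDH1 knocked down), 750/well in RPMI with 5% FBS, treated with compound 48 h at 37 degrees C. Viability by CellTiter-Glo luminescence, normalised to DMSO and no-cell wells; concentration-response curves classed.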
ALOX12 inh = ALOX12 (human) lipoxygenase inhibition. P18054. purified 12hLO, xylenol orange hydroperoxide absorbance. Potency, µM (doses to about 108 µM), inactives show at the top dose activity change, negative = inhibition, usual class: inhibitors. actives 1.1% (n = 580,000). AID 1671190; also: potency is read from the fitted curve at half-maximal effect
Target sequence (P18054 whole entry, looked up): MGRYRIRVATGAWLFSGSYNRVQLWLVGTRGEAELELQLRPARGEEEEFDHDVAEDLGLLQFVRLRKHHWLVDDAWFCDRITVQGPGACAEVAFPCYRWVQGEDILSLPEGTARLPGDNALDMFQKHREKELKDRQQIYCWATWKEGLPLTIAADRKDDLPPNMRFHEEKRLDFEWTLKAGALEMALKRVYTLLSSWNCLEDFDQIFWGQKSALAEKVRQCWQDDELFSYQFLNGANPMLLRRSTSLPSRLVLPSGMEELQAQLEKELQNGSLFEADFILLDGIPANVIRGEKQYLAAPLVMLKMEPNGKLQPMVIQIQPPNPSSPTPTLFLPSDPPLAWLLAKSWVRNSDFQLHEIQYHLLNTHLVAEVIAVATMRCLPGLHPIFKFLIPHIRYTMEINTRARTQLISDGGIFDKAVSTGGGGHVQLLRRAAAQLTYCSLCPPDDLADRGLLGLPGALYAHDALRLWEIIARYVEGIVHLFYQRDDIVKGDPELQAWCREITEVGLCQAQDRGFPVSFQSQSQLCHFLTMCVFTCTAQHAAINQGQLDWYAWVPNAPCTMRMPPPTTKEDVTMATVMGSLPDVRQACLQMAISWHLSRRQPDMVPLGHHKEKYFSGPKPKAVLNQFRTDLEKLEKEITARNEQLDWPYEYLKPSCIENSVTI
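Purified human 12hLO (150 nM final) in 25 mM Hepes, 0.01% Triton X-100, pH 7.0 was preincubated 15 min at room temperature with compound. Then 40 uM arachidonic acid was added, 30 min. Hydroperoxide was read by Fe-XO absorbance ratio 573/405 nm.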
Starred values were filed as active, the others as inactive; [ ] = dose if it differs, or a comment. Unless noted, calls follow the shape of the dose curve; as a rule, active = well fitted curve in the direction sought with a large enough effect; inconclusive = small, poorly fitted or top-dose-only effect, or another doubt; inactive = no such curve, though single readings can be large; an effect the other way counts as inactive or inconclusive. Unless noted, % is scaled to controls: 0 for no effect and ±100 for the full control effect.

Screening COc1ccc2[nH]c(=O)c(CN(C(C)=O)C3CCCCC3)cc2c1 returned IL1B secr inh 4.4, HT1080-NT tox 22.3%, TDP1 cell CPT -17.1%, TDP1 cell noCPT inconclusive, HT1080 IDH1KD tx 0.0% and ALOX12 inh -1.9%[57.4 µM].
O=C(/C=C/c1ccc(F)cc1)Nc1ccccc1-c1ccccc1 was read as ALOX12 inh -7.5%.
`CCOC(=O)C(NC(=O)CCl)(Nc1sc(C)c(CC)c1C#N)C(F)(F)F` (stereo not given) gave IL1B secr inh -106.9*, HT1080-NT tox inconclusive, TDP1 cell CPT inconclusive, TDP1 cell noCPT 6.51µM*, HT1080 IDH1KD tx -24.2% and ALOX12 inh -28.1%.
`CCOc1ccccc1NC(=O)CSc1c2c(nc3ccc(Cl)cc13)CCCC2` gave TDP1 cell CPT inconclusive, TDP1 cell noCPT inconclusive and ALOX12 inh -20.7%.
Cc1cccc(-c2noc(-c3ccc(N4CCOCC4)c([N+](=O)[O-])c3)n2)c1 was read as TDP1 cell CPT inconclusive, TDP1 cell noCPT 18.4µM* and ALOX12 inh 0.0%.
`COc1cc(CN(CCN(C)C)Cc2ccccc2)ccc1OCc1ccccc1` gave IL1B secr inh -62.6*, HT1080-NT tox 23.1µM*, TDP1 cell CPT inconclusive, TDP1 cell noCPT 23.1µM*, HT1080 IDH1KD tx 20.6µM* and ALOX12 inh inconclusive.
For CN1CCN(c2nc(-c3ccc(Br)cc3)nnc2-c2ccccc2)CC1 the results were IL1B secr inh -57.9*, HT1080-NT tox inconclusive, TDP1 cell CPT 16.4µM*, TDP1 cell noCPT 11.6µM*, HT1080 IDH1KD tx 20.6µM* and ALOX12 inh 5.2%.
For CC[C@]12c3[nH]c4ccc(Cl)cc4c3CCN1C(=O)[C@@H](CC(=O)NCC13CC4CC(CC(C4)C1)C3)C[C@@H]2C(=O)N1CCN(C(=O)c2ccco2)CC1 the results were IL1B secr inh -26.1, HT1080-NT tox inconclusive, TDP1 cell CPT inconclusive, TDP1 cell noCPT 13µM*, HT1080 IDH1KD tx 18.4µM* and ALOX12 inh inconclusive.
COC(CNC(=O)c1cc(S(=O)(=O)N2CCc3ccccc32)ccc1F)OC was read as IL1B secr inh 1.4, HT1080-NT tox 21.8%, TDP1 cell CPT inconclusive, TDP1 cell noCPT 0.2%, HT1080 IDH1KD tx 14.6% and ALOX12 inh 0.0%.
`COc1cc(OC)c(NC(=O)CN2CCCN(Cc3ccccc3C)S2(=O)=O)cc1Cl` gave TDP1 cell CPT inconclusive, TDP1 cell noCPT 1.3% and ALOX12 inh -8.7%.
For COc1ccc(CCC(=O)Nc2ccc(S(=O)(=O)N3CCOCC3)cc2)cc1OC the results were IL1B secr inh -7.7, HT1080-NT tox 1.1%, TDP1 cell CPT -14.8%, TDP1 cell noCPT inconclusive, HT1080 IDH1KD tx -13.5% and ALOX12 inh -9.1%.
For O=C(NC1CCC1)O[C@H]1CC[C@@]23CCCN2C(=O)CCC[C@H]3[C@H]1Cc1ccccc1 the results were ALOX12 inh -3.8%.
N#CC1=C2SCC(O)(c3ccccc3)N2C(=O)CC1c1ccccc1 (stereo not given) was read as IL1B secr inh -10.8, HT1080-NT tox 1.3µM*, TDP1 cell CPT 1.3µM*, TDP1 cell noCPT 1.64µM*, HT1080 IDH1KD tx inconclusive and ALOX12 inh -10.6%.
`CCN1C(=O)C2CC3(CCN(Cc4cn[nH]c4-c4ccc(F)cc4)CC3)CN2C1=O` (stereo not given) gave ALOX12 inh 43.8%.
For Cc1ccc(C[n+]2cc(-c3ccc(Cl)cc3)n3c2CCC3)cc1 the results were IL1B secr inh -92.5*, HT1080-NT tox -23.0%, TDP1 cell CPT 5.17µM*, TDP1 cell noCPT 2.31µM*, HT1080 IDH1KD tx -19.4% and ALOX12 inh -0.9%.
For CCc1nn(CCCC(=O)NCc2ccc(OC(C)C)cc2)c(=O)c2cc3occc3n12 the results were IL1B secr inh -9.3, HT1080-NT tox 11.6µM*, TDP1 cell CPT inconclusive, TDP1 cell noCPT 11.6µM*, HT1080 IDH1KD tx 10.3µM* and ALOX12 inh 1.2%.
For O=C1NCCCCCCN(Cc2ccccc2)[C@H]2CCC[C@@H]12 the results were ALOX12 inh 307.8%.
Screening CCOc1ccc(CC(=O)N2CCc3cc(OC)c(OC)cc3C2COc2ccc3c(C)cc(=O)oc3c2)cc1 (stereo not given) returned TDP1 cell CPT -25.1%, TDP1 cell noCPT -9.7% and ALOX12 inh inconclusive.
For CCOC(=O)c1cccc(NC(=O)/C=C/c2ccc3c(c2)OCO3)c1 the results were IL1B secr inh -89.5*, HT1080-NT tox inconclusive, TDP1 cell CPT inconclusive, TDP1 cell noCPT 18.4µM*, HT1080 IDH1KD tx inconclusive and ALOX12 inh 19.4%.
CC(=O)c1cccc(NC(=O)COC(=O)c2ccc(S(C)(=O)=O)c([N+](=O)[O-])c2)c1 was read as IL1B secr inh -89.3*, HT1080-NT tox inconclusive, TDP1 cell CPT 6.31µM*, TDP1 cell noCPT 10µM*, HT1080 IDH1KD tx inconclusive and ALOX12 inh 0.4%.
Screening COc1cccc(CNc2ccc(S(=O)(=O)N3CCCC3)cn2)c1 returned IL1B secr inh 7.7, HT1080-NT tox 2.3%, TDP1 cell CPT inconclusive, TDP1 cell noCPT inconclusive, HT1080 IDH1KD tx -6.6% and ALOX12 inh -7.7%.
`COc1ccc(-c2nn(-c3ccccc3)cc2C2=NN(S(C)(=O)=O)C(c3ccccc3)C2)cc1` (stereo not given) gave ALOX12 inh -28.4%.
Screening COc1ccc([C@H]2CC(=O)C[C@@H](CCn3cc(-c4ccccc4)nn3)O2)cc1 returned IL1B secr inh 79.7, HT1080-NT tox 9.0%, TDP1 cell CPT inconclusive, TDP1 cell noCPT inconclusive, HT1080 IDH1KD tx 14.4% and ALOX12 inh 10µM*.

Screens (PubChem BioAssay)
